# Sampled rows, rich in hits. Any-hit rate of the full collection: about 1.5%.
# MEX-5 binding – MEX-5 zinc finger RNA-binding disruptors – biochemical, C. elegans, fluorescence polarization, MLPCN library, primary screen. Zinc finger protein mex-5 (Caenorhabditis elegans), Q9XUB2. MEX-5/FITC-TCR2 RNA binding; hits give low values. activity score (negative = inhibition of binding), % at 10 µM. hit rate 0.38% among 300,000. AID 1832, 2009;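 active = inhibition past about -25% in most replicates, and total fluorescence under double the plate's negative control median, limit read from the data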;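 note: 0% = DMSO and -100% = 5 µM competing unlabeled TCR2 RNA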
# Target sequence (Q9XUB2 whole entry, looked up): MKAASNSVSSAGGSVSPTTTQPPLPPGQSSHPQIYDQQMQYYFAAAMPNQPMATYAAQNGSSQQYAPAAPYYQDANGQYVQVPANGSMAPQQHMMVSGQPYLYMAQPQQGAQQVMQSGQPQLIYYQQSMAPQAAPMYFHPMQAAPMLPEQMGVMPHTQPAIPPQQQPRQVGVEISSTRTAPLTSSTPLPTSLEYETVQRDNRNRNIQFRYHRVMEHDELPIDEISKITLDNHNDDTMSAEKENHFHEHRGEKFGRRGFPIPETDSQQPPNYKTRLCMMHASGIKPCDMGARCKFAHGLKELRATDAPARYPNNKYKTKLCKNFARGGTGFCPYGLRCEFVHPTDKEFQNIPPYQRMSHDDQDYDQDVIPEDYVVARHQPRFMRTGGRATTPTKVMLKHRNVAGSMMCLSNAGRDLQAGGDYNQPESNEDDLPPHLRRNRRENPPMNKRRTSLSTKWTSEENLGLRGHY
# eLon inh – inhibitors of E. coli Lon protease, primary screen, biochemical, fluorescence polarization. P0A9M0. purified E. coli Lon protease. inhibition, % at 7.94 µM. hit rate 0.42% among 360,000; in the data active = inhibition above about 13%, passing the limit was not always enough;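 note: 0% = enzyme with probe and DMSO and 100% = no enzyme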
# GLD-1 TGE inh – GLD-1/TGE RNA complex disruptors, primary screen, biochemical, fluorescence polarization. Female germline-specific tumor suppressor gld-1 (Caenorhabditis elegans), Q17339. purified GLD-1 + fluorescein TGE RNA. inhibition, % at 5.96 µM. hit rate 0.44% among 320,000. AID 2280, 2010;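 active = percent inhibition above a per-plate cutoff, the plate mean of test compounds plus 3 SD, cut at about 30% in these data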;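 note: 0% = DMSO wells with GLD-1 and probe and 100% = wells lacking GLD-1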
# MCL1-BIM inh – inhibitors of MCL1 binding to BIM-BH3, primary screen, biochemical, fluorescence polarization; GST-MCL1 / FITC-Bim-BH3 fluorescence polarization; inhibition, % at 10.9 µM; hit rate 0.68% among 320,000; AID 2057, 2009;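 active = inhibition above the mean inhibition of all tested compounds plus 3 SD, set per campaign, cut at about 40% in these data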;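 note: 0% = DMSO wells and 100% = unlabeled Bim-BH3 peptide control; higher means more loss of mP so more displacement of Bim peptide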
# BCLXL inh – inhibitors of human Bcl-xL, primary screen, biochemical, fluorescence polarization, HTS. Bcl-2-like protein 1 (Homo sapiens), Q07817. GST-Bcl-xL / FITC-Bim BH3 peptide fluorescence polarization. inhibition, % at 10.9 µM. hit rate 0.7% among 320,000;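 active = inhibition above the mean of all tested compounds plus 3 SD, cutoff set per campaign, cut at about 30% in these data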;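 note: 0% = DMSO wells and 100% = unlabeled Bim-BH3 peptide competitor; inhibitors lower millipolarization by displacing the labeled peptide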
# EBV gp42 block – Epstein-Barr virus gp42 inhibitors, primary screen, biochemical, uHTS, fluorescence polarization | Glycoprotein 42 (Epstein-Barr virus (strain AG876)), Q1HVG2 | Fluorescence polarization binding assay, mP read-out | inhibition, % (tested at 21.74 µM) | hit rate 0.42% among 220,000; in the data active = inhibition above about 50%
# Active calls of the source: *; . = no result shown.
SMILES,MEX-5 binding,eLon inh,GLD-1 TGE inh,MCL1-BIM inh,BCLXL inh,EBV gp42 block
Cc1ccc(S(=O)(=O)CCC(=O)OCC(=O)Nc2cc(F)ccc2C)cc1,1,-1,-12,7,5,.
Cc1noc(C)c1S(=O)(=O)NC1CCN(Cc2ccccc2)CC1,-34*,-3,9,32,35*,2
CCC(C)(C)NC(=O)C(c1cccn1C)N(C(=O)Cn1nnc2ccccc21)c1ccc(OC)cc1 (stereo unspecified),-29*,0,8,4,9,-7
COC(=O)C1C(O)C(C)C(O)C(C)(O)/C=C\C=C(/C)C(=O)Nc2c(C)c(OC(C)=O)c3c(c2O)C(=O)C(C)=C2OCOC(=C23)/C(C)=C/C(C)(O)C(O)C(C)C1O (stereo unspecified),-5,1,7,-1,50*,-3
COC(=O)c1ccc(C2/C(=C(/O)c3ccc4c(c3)CC(C)O4)C(=O)C(=O)N2Cc2ccncc2)cc1 (stereo unspecified),1,0,-3,5,7,.
c1ccc(CSc2nnc(-c3cccs3)o2)cc1,-1,-4,4,2,6,13
COc1ccc(C(C(=O)NC2CCCC2)N(C(=O)c2ccoc2C)c2cc(C)cc(C)c2)cc1 (stereo unspecified),2,-4,2,7,52*,-35
Cn1c(=O)c(C(=O)COC(=O)c2cc(-c3ccco3)nc3ccccc23)c(N)n(CC2CC2)c1=O,-11,.,12,44*,27,-21
COc1ccc(OCc2nnc(SCC(=O)NCc3ccco3)o2)cc1,-1,4,6,-2,5,-15
Cc1cccc(NC(=O)COC(=O)c2nn(C)c(=O)c3ccccc23)c1C,.,-7,4,.,.,.
O=C(Nc1ccc(S(=O)(=O)Nc2nccs2)cc1)c1ccc(N2C(=O)c3ccccc3C2=O)cc1,-29*,-48,-44,-117,-58,-69
Cc1ccccc1OCC(=O)OCC(=O)Nc1ccc(Cl)cn1,.,-4,4,16,10,.
COc1ccc(/C=C2\SC(=O)N(CCCC(=O)Nc3cc(Cl)ccc3C(=O)O)C2=O)cc1,.,0,-2,.,.,.
COc1cc(/C=C2/N=C(c3ccccc3)OC2=O)c(F)cc1OCc1ccccc1,-60*,3,-1,30,6,.
CN(C)CCn1c2c(c(SCC(=O)Nc3ccc4c(c3)OCCO4)nc1=O)CCCC2,0,-12,-7,-1,2,.
CCOc1ccc(S(=O)(=O)c2c[nH]c3ccc(C)cc3c2=O)cc1,0,-9,19,19,41*,.
COc1ccc(NC(=O)c2nc3nccc(C)n3n2)cn1,-19,-6,13,36,34*,12
Cc1ccc(S(=O)(=O)N2CCSCCSCCSCCSCC2)cc1,.,2,.,.,.,.
CC(C)c1ccc[n+](-c2nc([O-])sc2C=O)c1,-4,7,3,3,8,-7
Oc1ccc(O)c(-c2cnns2)c1,-63*,19,14,14,19,-23
CCOc1ccc(NC(=S)Nc2ccccc2C2(C)CC2)cc1,0,12,2,7,3,5
O=C(NCc1cc(C(F)(F)F)ccc1Cl)c1cccc2c1C(=O)c1ccc(N3CCC(Cc4ccccc4)CC3)cc1S2(=O)=O,.,-10,159*,.,.,.
O=S(=O)(/N=C(/Nc1cccc2ccccc12)c1ccccc1)c1ccc(Br)cc1,0,6,6,-6,3,.
Cc1cc(C)n(CC(=O)c2cccc(N)c2)n1,1,-10,10,0,0,-12
CC(=O)Nc1nnc(SCc2cccc(F)c2)s1,-2,-4,0,2,47*,-19
Cc1cc(C)c(S(=O)(=O)NCC(c2ccco2)N2CCc3ccccc3C2)c(C)c1 (stereo unspecified),2,1,4,4,4,.
C[C@H](NC(=O)C1CCN(S(=O)(=O)c2ccccc2)CC1)C(=O)NCc1cccnc1,.,-16,.,.,.,.
COc1cccc(CN(CCC(C)C)S(=O)(=O)c2cc(Br)ccc2Br)c1,.,-3,.,.,.,.

# Assay outcomes as filed in PubChem.
